# In PubChem BioAssay AID1159580 (chemical genetic matrix, 2015):
# Several values for one entry are separate records, joined by “and”; a condition that tells them apart may be missing. Identical values can stand only once. About 2,000 (36%) of roughly 5,500 compounds were called active. Not shown: some 18% with an inconclusive outcome. This is one part of the list. Unmarked numbers belong to inactive results. Cut-off read from the data, not from the text of the source: active = normalized growth mostly below about 0.91 (no sharp cut-off); inconclusive = no clear call, values can overlap the other calls; inactive = mostly above about 0.92.
# Assay: chemical genetic growth profiling, strain panel (AID 1159580);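 note: tested at 20 µM; growth read once vehicle control cultures reached saturation at 30 °C; 1 = growth at the plate median or of vehicle wells; lower values mean less growth of the strain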
# Settings: S. cerevisiae deletion strains, growth OD
compound,measurement,setting,value
COc1ccc2cc3[n+](cc2c1OC)CCc1cc2c(cc1-3)OCO2,normalized growth,"locus YAL013W, strain DEP1, hits give low values",0.509 (active)
same,normalized growth,"locus YAL021C, strain ccr4, hits give low values",0.997
same,normalized growth,"locus YAL026C, strain drs2, hits give low values",0.99
same,normalized growth,"locus YAL030W, strain snc1, hits give low values",0.996
same,normalized growth,"locus YBL061C, strain skt5, hits give low values",0.986
same,normalized growth,"locus YBR009C, strain hhf1, hits give low values",1
same,normalized growth,"locus YBR021W, strain FUR4, hits give low values",0.847
same,normalized growth,"locus YBR023C, strain chs3, hits give low values",0.982
same,normalized growth,"locus YBR171W, strain sec66, hits give low values",0.983
same,normalized growth,"locus YBR229C, strain ROT2, hits give low values",0.762 (active)
same,normalized growth,"locus YBR231C, strain swc5, hits give low values",0.985
same,normalized growth,"locus YBR279W, strain paf1, hits give low values",0.987
same,normalized growth,"locus YCL011C, strain gbp2, hits give low values",0.998
same,normalized growth,"locus YCL016C, strain dcc1, hits give low values",0.982
same,normalized growth,"locus YCL029C, strain bik1, hits give low values",0.379 (active)
same,normalized growth,"locus YCL061C, strain MRC1, hits give low values",1.01
same,normalized growth,"locus YCL069W, strain vba3, hits give low values",0.999
same,normalized growth,"locus YCR088W, strain abp1, hits give low values",0.98
same,normalized growth,"locus YDL005C, strain med2, hits give low values",0.984
same,normalized growth,"locus YDL035C, strain GPR1, hits give low values",0.278 (active)
same,normalized growth,"locus YDL040C, strain nat1, hits give low values",0.986
same,normalized growth,"locus YDL074C, strain BRE1, hits give low values",0.352 (active)
same,normalized growth,"locus YDL101C, strain DUN1, hits give low values",0.569 (active)
same,normalized growth,"locus YDL134C, strain PPH21, hits give low values",0.398 (active)
same,normalized growth,"locus YDL185W, strain tfp1, hits give low values",1
same,normalized growth,"locus YDL192W, strain arf1, hits give low values",0.436 (active)
same,normalized growth,"locus YDR001C, strain nth1, hits give low values",0.981
same,normalized growth,"locus YDR069C, strain doa4, hits give low values",1
same,normalized growth,"locus YDR101C, strain arx1, hits give low values",0.278 (active)
same,normalized growth,"locus YDR137W, strain rgp1, hits give low values",0.979
same,normalized growth,"locus YDR150W, strain NUM1, hits give low values",0.681 (active)
same,normalized growth,"locus YDR159W, strain sac3, hits give low values",1.02
same,normalized growth,"locus YDR162C, strain NBP2, hits give low values",0.533 (active)
same,normalized growth,"locus YDR195W, strain ref2",0.977
same,normalized growth,"locus YDR297W, strain sur2, hits give low values",0.99
same,normalized growth,"locus YDR318W, strain mcm21, hits give low values",0.461 (active)
same,normalized growth,"locus YDR334W, strain swr1, hits give low values",0.973
same,normalized growth,"locus YDR335W, strain msn5, hits give low values",0.967
same,normalized growth,"locus YDR388W, hits give low values",0.365 (active)
same,normalized growth,"locus YDR392W, strain spt3, hits give low values",0.984
same,normalized growth,"locus YDR502C, strain sam2, hits give low values",0.345 (active)
same,normalized growth,"locus YEL003W, strain gim4, hits give low values",0.99
same,normalized growth,"locus YEL037C, strain rad23, hits give low values",0.981
same,normalized growth,"locus YEL061C, strain CIN8 (second series), hits give low values",0.993
same,normalized growth,"locus YEL061C, strain CIN8, hits give low values",0.567 (active)
same,normalized growth,"locus YER015W, strain faa2, hits give low values",0.991
same,normalized growth,"locus YER016W, strain bim1, hits give low values",0.981
same,normalized growth,"locus YER110C, hits give low values",0.452 (active)
same,normalized growth,"locus YER111C, strain swi4, hits give low values",1
same,normalized growth,"locus YER155C, strain BEM2 (second series), hits give low values",0.968
same,normalized growth,"locus YER155C, strain BEM2, hits give low values",0.957
same,normalized growth,"locus YER167W, strain BCK2, hits give low values",0.467 (active)
same,normalized growth,"locus YFR010W, strain ubp6, hits give low values",0.992
same,normalized growth,"locus YGL078C, strain dbp3, hits give low values",0.854 (active)
same,normalized growth,"locus YGL086W, strain mad1, hits give low values",0.394 (active)
same,normalized growth,"locus YGL167C, strain pmr1, hits give low values",0.983
same,normalized growth,"locus YGL173C, strain kem1, hits give low values",0.989
same,normalized growth,"locus YGL227W, strain vid30, hits give low values",0.989
same,normalized growth,"locus YGL240W, strain doc1, hits give low values",0.996
same,normalized growth,"locus YGL248W, strain PDE1, hits give low values",0.3 (active)
same,normalized growth,"locus YGL253W, strain hxk2, hits give low values",0.988
same,normalized growth,"locus YGR078C, strain PAC10, hits give low values",0.481 (active)
same,normalized growth,"locus YGR135W, strain pre9, hits give low values",0.318 (active)
same,normalized growth,"locus YGR229C, strain SMI1, hits give low values",0.454 (active)
same,normalized growth,"locus YGR252W, strain gcn5, hits give low values",0.604 (active)
same,normalized growth,"locus YHR013C, strain ard1, hits give low values",0.943
same,normalized growth,"locus YHR027C, strain rpn1, hits give low values",0.998
same,normalized growth,"locus YHR030C, strain SLT2, hits give low values",0.664 (active) and 0.844 (active)
same,normalized growth,"locus YHR079C, strain IRE1 (second series), hits give low values",0.439 (active)
same,normalized growth,"locus YHR079C, strain IRE1, hits give low values",0.783 (active)
same,normalized growth,"locus YHR094C, strain hxt1, hits give low values",0.689 (active)
same,normalized growth,"locus YHR129C, strain ARP1, hits give low values",0.699 (active)
same,normalized growth,"locus YHR142W, strain chs7, hits give low values",0.995
same,normalized growth,"locus YHR200W, strain rpn10, hits give low values",0.518 (active)
same,normalized growth,"locus YIL066C, strain RNR3, hits give low values",0.373 (active)
same,normalized growth,"locus YIL073C, strain SPO22, hits give low values",0.209 (active)
same,normalized growth,"locus YIL125W, strain kgd1, hits give low values",0.966
same,normalized growth,"locus YIR030C, strain dcg1, hits give low values",0.521 (active)
same,normalized growth,"locus YJL092W, strain hpr5, hits give low values",0.982
same,normalized growth,"locus YJL095W, strain BCK1 (second series), hits give low values",1.01
same,normalized growth,"locus YJL095W, strain BCK1, hits give low values",0.417 (active) and 0.79 (active)
same,normalized growth,"locus YJL115W, strain asf1, hits give low values",0.986
same,normalized growth,"locus YJL129C, strain trk1, hits give low values",0.993
same,normalized growth,"locus YJL134W, strain LCB3, hits give low values",0.874 (active)
same,normalized growth,"locus YJL154C, strain vps35, hits give low values",0.974
same,normalized growth,"locus YJL164C, strain tpk1, hits give low values",0.99
same,normalized growth,"locus YJL166W, strain qcr8, hits give low values",1.01
same,normalized growth,"locus YJL168C, strain set2, hits give low values",0.826 (active)
same,normalized growth,"locus YJL187C, strain SWE1 (second series), hits give low values",0.291 (active)
same,normalized growth,"locus YJL187C, strain SWE1, hits give low values",0.989
same,normalized growth,"locus YJR043C, strain POL32, hits give low values",0.482 (active)
same,normalized growth,"locus YJR066W, strain TOR1, hits give low values",0.765 (active)
